SF1 inhibitor – SF-1 (human) inhibition. CHO-K1 Gal4-SF-1 LBD luciferase reporter. inhibition, % at 10 µM. 65,000 compounds, 0.55% hits. AID 525;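 active means inhibition above the mean inhibition of all tested compounds plus 3 SD, cut at about 48% in these data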;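 further: 0% = SF-1 transfected cells with DMSO and 100% = mock-transfected cells lacking SF-1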
Target sequence (Q13285 whole entry, looked up, the tested form may be a part): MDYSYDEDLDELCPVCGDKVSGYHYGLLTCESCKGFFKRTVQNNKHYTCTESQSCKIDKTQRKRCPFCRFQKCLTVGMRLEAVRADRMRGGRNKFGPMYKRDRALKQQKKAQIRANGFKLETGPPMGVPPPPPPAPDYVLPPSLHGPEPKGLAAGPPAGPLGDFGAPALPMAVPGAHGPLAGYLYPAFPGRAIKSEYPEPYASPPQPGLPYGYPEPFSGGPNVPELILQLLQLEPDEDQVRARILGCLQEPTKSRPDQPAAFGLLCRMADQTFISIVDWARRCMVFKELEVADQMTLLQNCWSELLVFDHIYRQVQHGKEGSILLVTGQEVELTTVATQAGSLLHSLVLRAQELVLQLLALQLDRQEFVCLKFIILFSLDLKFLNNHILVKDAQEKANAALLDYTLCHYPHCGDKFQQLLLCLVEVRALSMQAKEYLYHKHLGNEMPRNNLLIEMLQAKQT
An asterisk follows results filed as active. Many of the other results were omitted from the sample, so hits are more common in it than they were.

SMILES	SF1 inhibitor
CN(C)C=Nc1ncc2c([nH]c3ccccc32)c1C#N	-16
CCOC(=O)C1CCN(C(=O)CN(c2cccc(OC)c2)S(=O)(=O)c2ccccc2)CC1	-1
CCn1c(=NC(=O)CN2C(=O)CCC2=O)sc2c(C)cc(C)cc21	34
c1ccc(-c2cn3c4c(sc3n2)CCCC4)cc1	73*
Cc1nn2cc(-c3ccc(N)cc3)nc2s1	-88
Brc1ccc(-c2nc(-c3cccnc3)no2)o1	-66
CC(=O)Nc1ccccc1OCC(=O)c1cc(C)n(Cc2cccs2)c1C	70*
CCOc1ccc(-c2nc(CSCC(=O)NCCN3CCOCC3)c(C)o2)cc1	65*
CC(C)c1ccc2oc(-c3cc(N)ccc3O)nc2c1	60*
O=S1CCCSC1c1cccnc1 (stereo not drawn)	1
Cn1c(C(C#N)C(=O)c2ccco2)nc2ccccc21 (stereo not drawn)	-59
COc1ccc(Cl)c(Cn2c(NCc3ccco3)nc3c2c(=O)n(C)c(=O)n3C)c1	49*
Cc1ccc(-c2nc3nc4ccccc4nc3n2Cc2ccco2)cc1	59*
CCOc1ccc(S(=O)(=O)N2CCN(S(=O)(=O)c3ccc(OCC)cc3)C(C)C2)cc1 (stereo not drawn)	-7
O=C(Nc1nc(-c2ccc3c(c2)OCO3)cs1)C1CC1	-51
Cn1c2c(c(=O)n(C)c1=O)C(c1cc3c(cc1Br)OCO3)CC(=O)N2 (stereo not drawn)	15
COc1cccc2cc(C(=O)C3=C(O)C(=O)N(CCN4CCOCC4)C3c3cccs3)oc12 (stereo not drawn)	13
COc1cc(NC(=O)CN2C(=O)c3ccccc3C2=O)c(C(=O)O)cc1OC	-4
Cc1cccc2cc(C#N)c(NCCNC(=O)NC3CCCCC3)nc12	15
COc1ccc(CC(=O)Nc2ccc(S(=O)(=O)NCC3CCCO3)cc2)cc1 (stereo not drawn)	7
O=c1c2ccccc2nnn1CSc1nnc2ccccn12	-78
COc1ccc(CCn2c(-c3ccco3)nc3nc4ccccc4nc32)cc1	-29
Cc1occc1C(=O)Nc1ccc2c(c1)OCO2	-53
Cc1ccc(S(=O)(=O)N(CCO)c2cc3c(s2)CCCC3)cc1	30
CC(=O)c1c(NCCc2ccccc2)cc(C)oc1=O	8
SMILES	SF1 inhibitor
CCOC(=O)c1ccccc1NC(=O)COC(=O)C1=COCCO1	4
CCSc1nnc(Nc2ccccc2)s1	-54
CC(=O)N1CCN(c2ccc(Oc3nnnn3-c3ccccc3)cc2)CC1	18
CCOC(=O)c1snc(C(=O)NC2CCCCC2)c1N	-106
CC1CCCCN1CCNC(=O)CN1C(=O)COc2ccccc21 (stereo not drawn)	7
CC(C)(C)c1ccc(OCc2nc(-c3ccccn3)no2)c(Br)c1	-71
CC(=O)Nc1cccc(-c2nnc(-c3ccccc3)o2)c1	-51
C=CCNC(=O)NS(=O)(=O)c1ccc(C)cc1	4
Cc1ccc(-c2nc(CS(=O)(=O)CC(=O)N3CC(C)CC(C)C3)c(C)o2)cc1 (stereo not drawn)	0
Cc1ccc(-c2cn3nc(C)c(C)nc3n2)cc1	79*
O=C(NCc1ccco1)c1ccc2nc3sc4c(c3c(=O)n2c1)CCCC4	60*
O=c1nc(N2CCOCC2)ccn1Cc1ccc(Br)cc1	7
N#Cc1c(NC(=O)CN2CCN(S(=O)(=O)c3ccc4c(c3)OCCO4)CC2)sc2c1CCC2	4
Cc1cc(C)c2[nH]c(=O)c(C(c3nnnn3Cc3ccc4c(c3)OCO4)N3CCCCC3)cc2c1 (stereo not drawn)	12
O=C(Nc1nc(-c2ccccn2)cs1)c1ccc(Cl)s1	95*
O=C(NCc1nnc(SC/C=C/c2ccccc2)o1)c1ccco1	10
Cc1nc2ccc(C(=O)c3ccccc3)cc2[nH]1	-57
Cc1ccc(S(=O)(=O)N(CC(=O)NCc2ccncc2)C2CCCCC2)cc1	-9
Cc1ccccc1S(=O)(=O)Cc1ccc(C(=O)N2CCN(c3cccc(C)c3C)CC2)o1	82*
CN(C)c1cccc(C(=O)NC2CCCCCC2)c1	-75
Cc1cc(Nc2ccccc2)n(-c2ccccc2)n1	6
Clc1ccc2nc(N3CCCCC3)sc2c1	-65
Cc1cc(C)nc(NC2=NCC(=O)N2c2ccc3c(c2)OCCO3)n1	12
CCC(NC(=O)Nc1ncccc1C)(C(F)(F)F)C(F)(F)F	-7
C=CCN1C(c2ccc(OCC)cc2)=CS/C1=C(\C#N)c1nnc2n1CCCCC2	9
SMILES	SF1 inhibitor
C=C(C)CSc1nnc([C@H](CCSC)NC(=O)OC(C)(C)C)o1	-8
COc1ccccc1OCC(=O)c1[nH]c(C)c(C(C)=O)c1C	50*
O=C(C1CCCN(S(=O)(=O)c2cnc[nH]2)C1)N1CCN(c2ccc(Cl)cc2)CC1 (stereo not drawn)	-2
CCOC(=O)N1CCc2c(sc3c2C(=O)NC(c2ccc(-c4ccc(Cl)cc4)o2)N3)C1 (stereo not drawn)	-12
c1csc(-c2ccc3ccccc3n2)c1	-79
Cc1ccccc1-c1nc2cc(N)ccc2o1	-58
CCOC(=O)c1ccc(N2CC(O)=C(c3nc4ccccc4c(=O)[nH]3)C2=N)cc1	0
Cc1cccc(-n2ncc3c(NCc4ccccc4)ncnc32)c1	-82
Cc1nnc(NC(=O)C2COc3ccccc3O2)s1 (stereo not drawn)	-52

Screens as filed in PubChem.
